Structures are written as SMILES.

The values that follow come from ChEMBL document CHEMBL3433997, “St. Jude Leishmania screening dataset” (2016).

Sequence of Solute carrier family 2, facilitated glucose transporter member 1 (Homo sapiens) (P11166 whole entry): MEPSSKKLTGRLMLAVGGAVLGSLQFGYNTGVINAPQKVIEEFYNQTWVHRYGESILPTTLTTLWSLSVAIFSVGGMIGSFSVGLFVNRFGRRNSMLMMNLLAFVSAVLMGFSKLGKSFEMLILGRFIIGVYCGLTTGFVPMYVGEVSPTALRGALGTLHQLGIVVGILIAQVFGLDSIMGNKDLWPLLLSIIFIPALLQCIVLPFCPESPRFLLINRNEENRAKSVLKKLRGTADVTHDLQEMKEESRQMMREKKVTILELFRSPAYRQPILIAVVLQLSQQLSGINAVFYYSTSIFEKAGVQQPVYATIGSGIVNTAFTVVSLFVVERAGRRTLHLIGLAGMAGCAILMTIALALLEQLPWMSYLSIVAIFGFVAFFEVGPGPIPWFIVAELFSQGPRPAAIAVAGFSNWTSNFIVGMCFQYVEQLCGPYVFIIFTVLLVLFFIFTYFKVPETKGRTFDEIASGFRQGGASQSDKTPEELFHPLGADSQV

The test concerns the target Solute carrier family 2, facilitated glucose transporter member 1 (Homo sapiens) (UniProt P11166). In words: ST_JUDE_LEISH: Cytotoxicity at 2uM final concentration against transgenic Leishmania Mexicana promastigotes LmGLUT1 that are glucose transport deficient and complemented with the human glucose transporter GLUT1. Activity is measured by DNA content using SYBR green in vitro. Type of test: functional.
`CC1(C)N=C(N)N=C(N)N1c1cccc(Cl)c1`: the inhibition was found to be 0.67%.

For the compound `COc1c(C2CCN(CCCCNC(=O)c3ccc(-c4ccc(Cl)cc4)cn3)CC2)ccc2c1CCCC2`, the inhibition is -1.51%.

For the compound `CC(CNC(=O)[C@H]1CNCCN1C(=O)CCCc1ccccc1)c1ccccc1` (stereo partly specified), the inhibition worked out at 0.97%.

For `CC1(C)NC(N)=NC(=N)N1OCc1nc(N)nc(Nc2ccccc2)n1`, the inhibition was determined as 5.43%.

As to `C[C@H](NC(=O)c1c(CN2CCN(C(=O)C(C)(C)C)CC2)c(-c2cccs2)nc2ccccc12)C1CCCCC1`, the inhibition was determined as 6.07%.

Turning to `C=CCNC(CCCCC)c1ccc(OCCOc2ccc(C(CCCCC)NCC=C)cc2)cc1` (stereo unspecified), the inhibition was determined as 0.79%.

For `Cc1cc(NC(=O)c2cccs2)ccc1OC1CCN(Cc2ccccc2)C1` (stereo unspecified), the inhibition is 0.25%.

`C=CCNC(=O)C(C)c1ccc2cc(OC)ccc2c1` (stereo unspecified): the inhibition was found to be 0.71%.

Take `COc1ccc(CC2(c3ccc(F)cc3)N=C(N)N(CCCc3ccccc3)C2=O)cc1` (stereo unspecified): the inhibition amounted to 5.85%.

For `CCCN(CCC)S(=O)(=O)c1ccc(C(=O)N2CCC(C(=O)OCC)CC2)cc1`, the inhibition turned out to be 6.42%.

As for `CC(C)=CCc1c(-c2ccc(O)cc2O)oc2c3c(cc(O)c2c1=O)OC(C)(C)C=C3`, the inhibition was found to be 5.72%.

`O=[N+]([O-])c1ccc(Nc2nc(N/N=C/c3cc(Cl)cc(Cl)c3O)nc(Nc3ccccc3)n2)cc1`: the inhibition was 2.04%.

Consider `O=C(Nc1ccc([N+](=O)[O-])cc1Br)c1cc2ccccc2nc1Cl`, for which the inhibition was 8.95%.

As to `CNC(=O)c1cnc(Nc2ccc(N3CCN(C)CC3)cc2)nc1Nc1cccc(OC)c1`, the inhibition stood at 3.74%.

`Cc1nc2sccn2c1C(=O)NCCc1ccccc1Cl`: the inhibition amounted to 0.29%.

On to `CCOC(=O)N1CCN(CCCCCNc2cc(C)nc(NC(=N)Nc3ccc(Cl)cc3)n2)CC1`, for which the inhibition worked out at 6.99%.
